S2 tox: Viability Counterscreen for Primary qHTS for Inhibitors of ATXN expression. S2 cells (HEK-293 line with an ATXN2-luciferase reporter) viability, CellTiter-Fluor protease fluorescence, 24 h. AID 651635, 2014. Potency, µM (titrated, usually from 56.7 µM), most hits filed as cytotoxic. actives 0.49% (n = 400,000); further: nearly all actives have a fitted effect of over 40% in size
RORgamma inh: qHTS for inhibitors of ROR gamma transcriptional activity; AID 2551, 2010; actives 5.4% (n = 310,000); Drosophila S2 Gal4-RORgamma UAS-luciferase reporter, 20 h; Nuclear receptor ROR-gamma (Mus musculus), P51450; Potency, µM (highest dose often 53.6 µM), for inactives: at the highest dose activity change, negative = inhibition, usual class: inhibitors; further: on the % scale 0 is the no-effect control and ±100 the full control effect; nearly all actives have a fitted effect of over 60% in size
Target sequence (P51450 whole entry, looked up, the tested form may be a part): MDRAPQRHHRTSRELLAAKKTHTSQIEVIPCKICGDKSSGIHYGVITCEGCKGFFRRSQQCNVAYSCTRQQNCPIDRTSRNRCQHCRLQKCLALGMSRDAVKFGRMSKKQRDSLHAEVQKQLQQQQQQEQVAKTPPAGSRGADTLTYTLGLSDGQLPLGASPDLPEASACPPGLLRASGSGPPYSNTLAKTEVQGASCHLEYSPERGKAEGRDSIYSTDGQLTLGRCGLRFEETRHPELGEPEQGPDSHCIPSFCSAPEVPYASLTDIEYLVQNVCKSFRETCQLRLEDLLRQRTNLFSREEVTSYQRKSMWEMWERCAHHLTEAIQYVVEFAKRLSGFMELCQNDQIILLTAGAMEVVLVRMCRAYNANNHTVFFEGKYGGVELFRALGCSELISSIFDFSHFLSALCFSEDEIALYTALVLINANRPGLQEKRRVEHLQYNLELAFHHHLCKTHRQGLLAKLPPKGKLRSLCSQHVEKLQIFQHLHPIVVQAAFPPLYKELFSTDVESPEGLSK
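Stable Schneider cell line, Gal4 DNA-binding domain fused to ROR gamma, UAS-luciferase. Cmpd 1 hr RT → CuSO4 700 uM final → 20 hr RT → luciferase reagent 10 min → luminescence.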
HepG2 tox: qHTS for Inhibitors of TGF-b: Cytotox Counterscreen | actives 0.76% (n = 410,000) | HepG2 CAGA-GFP viability, ATP luminescence, 18 h | Potency, µM (doses to about 46.1 µM), without a hit: at the highest dose activity change, negative = cytotoxicity, hits mostly cytotoxic | AID 588856, 2011
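CellTiter-Glo luminescence gave cytotoxicity after 18 hours at 37 degrees C. The cells were HepG2 CAGA-GFP in 1% FBS DMEM, stimulated with 500 pg/mL TGF-beta after compound addition. %Activity was normalised to no-cell wells (complete cell-killing) and DMSO (no toxicity), and curves were fitted and classified.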
ATXN2 expr inh: Primary qHTS for Inhibitors of ATXN expression | HEK-293 ATXN2-luciferase reporter, luminescence, 24 h | actives 0.72% (n = 360,000) | Potency, µM (series often up to 57 µM), inactives show at the top dose activity change, negative = inhibition, hits mostly inhibitors; further: on the % scale 0 is the no-effect control and ±100 the full control effect; nearly all actives have a fitted effect of over 55% in size
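qHTS (up to 57 uM final) was run with 24 h compound exposure of reporter cells at 37 °C. Each well was multiplexed: SteadyGlo luminescence measured ATXN2-luciferase expression after a fluorogenic Gly-Phe-AFC viability readout (25 uM final).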
TGFb inhibitor: qHTS for Inhibitors of TGF-b. HepG2 CAGA-GFP TGF-b/SMAD3 reporter, GFP fluorescence, 18 h; TGF-beta stimulated, 500 pg/mL final. Potency, µM (series often up to 46.1 µM), inactives show at the top dose activity, negative = inhibition, usual class: inhibitors. actives 1.2% (n = 410,000); further: on the % scale 0 is the no-effect control and ±100 the full control effect; nearly all actives have a fitted effect of over 65% in size
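First, reporter cells (HEPG2 CAGA-GFP) rested 2 h at 37 degrees C. Next, compounds were pinned in and TGF-beta added to 500 pg/mL final. After 18 h, GFP was imaged per cell and summed per well.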
VP16 counter: VP16 counterscreen qHTS for inhibitors of ROR gamma transcriptional activity; Drosophila S2 Gal4-VP16 UAS-luciferase, luminescence, 20 h; Potency, µM (doses to about 53.6 µM), for the others: at the top dose activity, negative = inhibition, actives largely listed as inhibitors; actives 3.5% (n = 310,000); AID 2546, 2010;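 further: Gal4-VP16 expression switched on by copper sulfate through the metallothionein promoter; on the % scale 0 is the no-effect control and ±100 the full control effect; nearly all actives have a fitted effect of over 50% in size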
Numbers without * were called inactive; i = inactive; ? = inconclusive; . = no result shown; [ ] = dose if it differs, or a comment. Only some compounds are listed: those with a hit (about 6.1% of all), similar ones and a draw of the others. The call rests on the fitted dose curve; in most records, active means well fitted curve in the direction sought with a large enough effect; inconclusive means small, poorly fitted or top-dose-only effect, or another doubt; inactive means no such curve, though single readings can be large; an effect the other way counts as inactive or inconclusive. Potency means the concentration at half of the fitted maximal effect.

SMILES	S2 tox	RORgamma inh	HepG2 tox	ATXN2 expr inh	TGFb inhibitor	VP16 counter
Cc1c(O)ccc(/C=N/Nc2ncccc2[N+](=O)[O-])c1O	i	10µM*	-47%	5%	-14%	?
S=C(Nc1ccccn1)Nc1ccccc1Cl	i	8%	-6%	12%	?	-16%
CCc1ccc(CN(C(=O)c2ccc(OC)cc2)C2CCS(=O)(=O)C2)cc1 (centres undefined)	?	.	-16%	-1%	9%	.
CC(C)S(=O)(=O)c1oc(-c2ccc(F)cc2)nc1S(=O)(=O)c1ccccc1	.	.	3.2µM*	.	1.4µM*	.
CCCc1nc2ccc(C)cn2c1Cc1ccccc1	.	.	-17%	0%	-14%	.
COc1ccc(OC)c(NC(=S)Nc2ccccc2)c1	i	?	-1%	16%	-11%	20µM*
Cc1cc(C)c(OCC(=O)N(Cc2ccc(N(C)C)cc2)CC2CCCO2)c(C)c1 (centres undefined)	.	.	-2%	.	-4%	.
O=C(CCCOc1ccccc1)Nc1nc2ccccc2[nH]1	i	7.1µM*	-1%	3%	?	-7%
COc1cc(Br)c(C2CC(=O)Nc3cc4c(cc32)OCCO4)cc1OC (centres undefined)	?	.	-2%	-15%	-8%	.
CNC(=S)Nc1ccc(OCc2ccccc2)cc1	.	4µM*	-13%	2%	16%	?
COc1ccc(C2NCCc3c2[nH]c2ccccc32)cc1CN1CCc2cc(OC)c(OC)cc2C1C (centres undefined)	i	-33%	-44%	?	-17%	-11%
CCOC(=O)c1c(C(C)(C)C)oc2ccc(O)cc12	i	-33%	-112%	-16%	?	16µM*
N#Cc1ccc(-c2cccnc2)nc1SCC(=O)Nc1sc2c(c1C#N)CCC2	i	13µM*	-26%	-11%	72%	?
COc1cc(NC(=O)N2CCC(CN3CCCCCC3)CC2)cc(OC)c1OC	.	.	-1%	.	0%	.
NC(=O)COCCN1CCN(C(c2ccccc2)c2ccc(Cl)cc2)CC1 (centres undefined)	i	.	.	2%	.	.
Cc1cccc(-n2c(O)c(/C=N/NC(=O)c3ccccc3Cl)c3ccccc3c2=O)n1	i	6.3µM*	-1%	-14%	14%	4.5µM*
COc1ccc(Oc2ncc3nc(-c4cccs4)c(=O)n(CCC#N)c3n2)cc1	.	-12%	.	.	.	-1%
COc1ccccc1C(=O)NCCC(=O)Nc1ncccc1C	i	5.6µM*	-25%	-1%	-17%	8.9µM*
Cc1ccc(NC(=O)CCc2nc3cccnc3n2-c2ccccc2)cc1	i	.	-14%	-16%	-2%	.
Cc1nnc2c(Nc3cccc(O)c3)nc3ccccc3n12	i	.	-10%	21%	-6%	.
CCS(=O)(=O)N1CC(=O)N(c2ccc(C)c(C)c2)C(C)(C(=O)NC2CCCCCC2)C1 (centres undefined)	.	.	3%	.	-8%	.
C[C@@H](NCCCn1cnc2c(OCc3ccccc3)ncnc21)c1cccc2ccccc12	?	.	14µM*	?	?	.
c1ccc(-c2csc3ncnc(NCCCN4CCOCC4)c23)cc1	i	8%	4%	0%	7%	-20%
Nc1cc(Nc2ccccc2)ccn1	i	.	1%	-15%	-1%	.
COc1ccc(CCNC(=O)C(=O)Nc2ccc(C)cc2)cc1OC	i	.	-3%	5%	8%	.
SMILES	S2 tox	RORgamma inh	HepG2 tox	ATXN2 expr inh	TGFb inhibitor	VP16 counter
OCC#Cc1ncc(C(F)(F)F)cc1Cl	i	?	2%	9%	-9%	13µM*
Cc1cc(C)cc(N2CC(c3nc(-c4ccccc4C)no3)CC2=O)c1 (centres undefined)	i	.	-45%	-13%	?	.
Cc1cnc(NC(=O)c2ccc3c(c2)OCCO3)s1	?	.	-47%	2.2µM*	-11%	.
COc1ccc(OC)c(NC(=O)C2CCCN(S(=O)(=O)c3cccc4nsnc34)C2)c1 (centres undefined)	i	9%	13µM*	-8%	-9%	-2%
Cn1nc(-c2ccncc2)nc2c(=O)n(C)c(=O)nc1-2	.	.	-96%	.	1.3µM*	.
S=C(CN1CCCC1=S)NCCc1ccccc1	i	7.9µM*	-36%	-4%	-13%	?
COc1ccc(C(=O)NCCn2cc(SCC(=O)Nc3ccc(F)cc3)c3ccccc32)cc1	32µM*	.	-30%	?	?	.
Cc1cc2c(cc1S(=O)(=O)Nc1cccc(Cl)c1C)n(C)c(=O)c(=O)n2C	i	.	2%	-2%	-2%	.
Cc1ccc(NC(=S)NNC(=O)c2nn(C)c(C)c2Cl)cc1	?	-40%	-24%	32%	11%	-3%
CCCn1ccc2c(OCC(=O)Nc3ccc(OC)c(OC)c3)cccc2c1=O	?	.	-18%	?	-26%	.
CCCOc1ccc(NCC(=O)Nc2ccc(C)cc2C)cc1	i	4%	-14%	-3%	-3%	-4%
S=C(NCCc1ccccc1)NC1CC1	i	4.5µM*	2%	-1%	8%	?
Cc1cccc(-n2c(-c3ccccc3)c[nH]c2=S)c1C	i	2.2µM*	-1%	8%	?	7.1µM*
C=C(C)CNC(=S)NNC(=O)c1ccco1	i	3.5µM*	-53%	-1%	?	5µM*
COc1ccc2c(c1)[nH]c1c(N3CCN(Cc4ccc5c(c4)OCO5)CC3)ncnc12	10µM*	?	-53%	14µM*	20µM*	10µM*
CN1CCN(c2ccc(Nc3c4ccccc4nc4ccccc34)cc2)CC1	.	-44%	.	.	.	10µM*
Cc1[nH]n(-c2ccccc2)c(=O)c1C(c1cc(Cl)ccc1O)c1c(C)[nH]n(-c2ccccc2)c1=O	.	.	-62%	.	7.9µM*	.
COCCn1c(C)cc(C(=O)CSc2nc3ccccc3s2)c1C	i	14µM*	-30%	-11%	0%	5µM*
CC(=O)N(c1onc(C)c1C)S(=O)(=O)c1ccc(N)cc1	i	.	.	-3%	.	.
